Test in all cases: NCI-60 one-dose screen, 48 h (100 = growth as untreated, 0 = no growth, -100 = all killed)
What all share (conditions): 10 µM unless noted

Assay [1] deals with DU-145 prostate.
Assay [2] relates to K-562 leukemia.
For assay [3], the system named is MALME-3M melanoma.
The test system of assay [4] is MDA-MB-231 breast.
The test system of assay [5] is RXF 393 renal.
Assay [6] concerns SF-268 CNS.
Assay [7] relates to SF-295 CNS.
The subject of assay [8] is SF-539 CNS.
Assay [9] relates to UACC-257 melanoma.
Assay [10] relates to M14 melanoma.

SMILES strings stand for the structures. Compounds without any hit were thinned out: in the full panel of roughly 83,000, 20% have a hit.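 Step 1: grow cells in 96-well plates. Step 2: add test compound at a single concentration. Step 3: incubate 48 h. Step 4: record percent growth.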 Values without a mark were called inactive. Activity calls are given as the source filed them. How the source made its calls: active means growth percent below 10; inactive means the rest.

Take `O=C(N=Nc1c(O)[nH]c2ccc(Br)cc12)c1cc(-c2ccccc2)on1`: the growth in [1] is 110%; in assay [2], 109%; in assay [3] it was 89.5%; in assay [4], 100%; in assay [5], 117%; in assay [6], 100%. The growth in assay [7] was 97.1%; in [8], 97.6%; in assay [9] it was 110%.
`COc1cc(C2CC(=O)c3ccccc3N2)cc(OC)c1OC` (stereo not drawn): the growth is 117% in assay [1]; 97.6% in assay [2]; 93.7% in assay [3]; 86.9% in assay [4]; 102% in [5]; 104% in assay [6]. Further, the growth in assay [7] is 91.7%; in assay [8], 102%; in assay [9] it was 87.1%.
As to `CSc1nc(NCc2ccccc2)c(C#N)c(-c2cccc([N+](=O)[O-])c2)n1`, the growth was 103% in assay [1]; 90.7% in [2]; 113% in assay [3]; 82.7% in assay [4]; 102% in [5]; 94.3% in assay [6]. In addition, the growth was 98.9% in assay [7], 104% in assay [8], 109% in [9] and 98% in assay [10].
Regarding `COc1ccc(C(=O)COc2ccc(/C=C3\Oc4ccc(OC)cc4C3=O)cc2)cc1`, the growth is 116% in [1]; 16.8% in assay [2]; 102% in assay [3]; 89.7% in assay [4]; 110% in [5]; 121% in [6]. For the same compound, the growth in assay [7] was 81.9%; in assay [8] it was 104%; in assay [9], 94%.
In the case of `CC(C)(C)CC(C)(C)c1ccc(OCCOCC[N+](C)(C)Cc2ccccc2)cc1`, the growth in [1] is 39.4%; in [2], -35.4% (active); in [3], -16.4% (active); in assay [4] it was -88.2% (active); in [5] it was 0.0752% (active); in [6], -54.1% (active). The growth was 41.8% in [7], -64.9% (active) in assay [8], -90.8% (active) in assay [9] and -27.5% (active) in assay [10].
Consider `CC[C@@H](C(=O)[C@@H](C)[C@@H](O)[C@H](C)[C@@H]1O[C@@H]([C@@H](CC)C(=O)O)CC[C@@H]1C)[C@H]1OC2(C=C[C@@H](O)[C@]3(CC[C@@](C)([C@H]4CC[C@](O)(CC)[C@H](C)O4)O3)O2)[C@H](C)C[C@@H]1C` (stereo partly drawn), for which the growth in assay [1] is 45.8%; in assay [2], -33.8% (active); in assay [3] it was -90.7% (active); in assay [4] it was -39% (active); in [5] it was -32.6% (active); in [6], 27.4%. Also, the values for the growth in [7], in [8] and in [9] were 1.38% (active), -28.1% (active) and 7.26% (active), respectively.
As for `O=C(CN1C(=O)/C(=C/c2ccc(Cl)cc2)SC1=S)NCCCN1CCOCC1`, the growth was 102% in assay [1]; 94.2% in assay [2]; 90.7% in assay [3]; 99.3% in assay [4]; 105% in assay [5]; 93.6% in [6]. The growth in assay [7] was 93.2%; in assay [8] it was 92.8%; in assay [9], 101%.
`CCN(CC)CCCCNc1c2ccc(Cl)cc2nc2ccc(OC)cc12`: the growth is -2.29% (active) in [1]; -19% (active) in [2]; -65.6% (active) in [3]; -52.4% (active) in assay [4]; -61% (active) in assay [5]; -23.1% (active) in [6]. The growth in assay [7] is -58.7% (active); in [8], -83% (active); in [9] it was -37.1% (active); in assay [10] it was -71.3% (active).
Turning to `C=CC(=O)Nc1cccc(-c2nc(SC)nc(Nc3ccccc3OC)c2C#N)c1`, the growth was 10.8% in [1]; 8.6% (active) in [2]; -10.4% (active) in [3]; 33.2% in [4]; 39.7% in assay [5]; 53.5% in assay [6]. Moreover, the growth was 80.3% in [7], 68.6% in [8] and 57.5% in assay [9].
Consider `O=C1NC(=S)N[C@H]1CC(=O)n1cnc2ccccc21`, for which the growth was 109% in [1]; 114% in assay [2]; 98.2% in [3]; 101% in assay [4]; 99.7% in [5]; 100% in assay [6]. Besides, the growth is 100% in assay [7], 99% in assay [8] and 116% in [9].
With `Cn1nc(N)c2cc([C@@H]3Nc4ccc5[nH]ncc5c4[C@H]4C5CCC(C5)[C@@H]34)ccc21` (stereo partly drawn), the growth in [1] is 18.8%; in assay [2], 9.76% (active); in assay [3], 52.7%; in assay [4], 48.5%; in [5] it was -11.1% (active); in assay [6] it was 42.5%. In addition, the growth in assay [7] is 9.61% (active); in assay [8], -15.5% (active); in assay [9] it was 77.4%; in [10] it was 3.16% (active).
On to `CCCOc1cc2ccccc2cc1C(=O)Nc1nc(NC)c2c(ccc3nccc32)[nH]1`, for which the growth in assay [1] was -82.8% (active); in [2], -54.3% (active); in assay [3], -80.7% (active); in assay [4], -71.3% (active); in assay [5], -71.7% (active); in [6], -78% (active). Besides, the growth in [7] is -66.6% (active); in assay [8], -76.9% (active); in [9], -75.4% (active).
Turning to `C=CC(=O)Nc1cccc(Nc2nc(SC)nc(-c3cccc([N+](=O)[O-])c3)c2C#N)c1`, the growth was 30% in assay [1]; 46.5% in [2]; 14.9% in [3]; 52.2% in assay [4]; 18.5% in assay [5]; 74.8% in [6]. Also, the growth in assay [7] is 49.7%; in assay [8], 76.6%; in assay [9], 49%; in assay [10] it was 45%.
Turning to `O=C1c2ccccc2C(=O)c2c(N=Nc3[nH]c(=S)[nH]c3O)cccc21`, the growth is 16.3% in assay [1]; 9.57% (active) in assay [2]; 45.4% in assay [3]; 40.3% in assay [4]; -22.4% (active) in assay [5]; 32.1% in assay [6]. The growth is 7.45% (active) in assay [7], -32.3% (active) in assay [8] and 56.9% in assay [9].
As for `COc1ccc(S(=O)(=O)N2CCCCC2)cc1NC(=O)c1[nH]c(C)c2c1CCCCC2=O`, the growth was 61.5% in [1]; 22% in assay [2]; 45.2% in assay [3]; 29.1% in assay [4]; 3.54% (active) in assay [5]; 48.1% in assay [6]. Also, the growth is 23.9% in assay [7], 24.9% in assay [8], 32% in assay [9] and 36% in assay [10].
For `COc1ccccc1NS(=O)(=O)c1ccc2oc(SC(C)C)nc2c1`, the growth in assay [1] is 98.9%; in [2], 45.8%; in assay [3], 81.7%; in [4], 86.5%; in assay [5] it was 107%; in [6], 89.8%. For the same compound, the growth in assay [7] is 88.5%; in assay [8], 103%; in [9] it was 71.8%.
Take `CCCSc1ccc2nc(NC(=O)OC)[nH]c2c1`: the growth was 16.1% in [1]; 14.7% in assay [2]; 42% in assay [3]; 18.8% in assay [4]; -4.86% (active) in assay [5]; 44.8% in assay [6]. The growth is -2.45% (active) in assay [7], 4.44% (active) in assay [8] and 59.3% in [9].
Turning to `C#CC(F)(F)[C@]1(O)CC[C@H]2[C@@H]3CCC4=CC(=O)CCC4=C3[C@@H](c3ccc(C(C)=O)cc3)C[C@@]21C`, the growth was 86.4% in [1]; 61.4% in assay [2]; -63.4% (active) in [3]; 60.6% in assay [4]; 85.4% in [5]; 36.3% in assay [6]. Besides, the growth in assay [7] was 22.5%; in assay [8], -81.9% (active); in assay [9], 89.8%.
For `COc1cc2c(cc1-c1c(C)noc1C)ncc1nc(-c3ccccn3)n([C@H](C)COC(F)F)c12`, the growth is 64.2% in assay [1]; 32.8% in assay [2]; 70.1% in assay [3]; 41.2% in assay [4]; 60.8% in [5]; 70.9% in assay [6]. Moreover, the growth was 60.4% in assay [7], 41.7% in [8] and 44.4% in [9].
Consider `CCCCCCCCCCCCC[N+](C)(C)Cc1ccccc1`, for which the growth in assay [1] was 0.808% (active); in assay [2], 2.97% (active); in assay [3], -44.7% (active); in assay [4] it was -55.6% (active); in [5], -73.3% (active); in assay [6], -84.5% (active). In addition, the growth in assay [7] is 13.5%; in assay [8], -73% (active); in assay [9], -44.2% (active).
For `O=C(O)c1c(=O)cccc2ssc12`, the growth is -64.5% (active) in [1]; 4.02% (active) in assay [2]; -58.3% (active) in assay [3]; -57.3% (active) in assay [4]; -66.8% (active) in [5]; -38.6% (active) in assay [6]. In addition, the growth is -6.02% (active) in assay [7], -18.6% (active) in assay [8] and 54.1% in [9].
For `Cc1cc(C)nc(SC2=C(Nc3cc(Cl)ccc3O)C(=O)N(Cc3ccccc3)C2=O)n1`, the growth in assay [1] is 95.8% [30 µM]; in assay [2] it was 58.5% [30 µM]; in [3] it was -56.7% [30 µM] (active); in [4], 64.5% [30 µM]; in assay [5], 58.7% [30 µM]; in assay [6] it was 93.8% [30 µM]. For the same compound, the growth was 112% [30 µM] in assay [7], 118% [30 µM] in assay [8], 83.5% [30 µM] in [9] and 95.2% [30 µM] in assay [10].
On to `Cn1cccc1-c1nc2c3c(ccc2[nH]1)C(=O)c1ccccc1C3=O`, for which the growth in assay [1] is 101%; in assay [2], 73.8%; in assay [3], 90.5%; in assay [4], 88.6%; in assay [5], 93%; in [6] it was 97.8%. Further, the growth in [7] was 97.9%; in assay [8], 90.7%; in assay [9] it was 94.3%.
Take `COc1cc2c(cc1-c1c(C)noc1C)ncc1nc(C3CCC(F)(F)CC3)n([C@H](C)COC(F)F)c12`: the growth in assay [1] is 71.4%; in assay [2], 30.5%; in [3] it was 67.5%; in assay [4], 44.1%; in assay [5], 55.8%; in assay [6], 67.4%. The growth in assay [7] was 49.3%; in assay [8] it was 34%; in [9] it was 34.9%; in [10], 45.9%.
Regarding `c1csc(C2=NN3C(C2)c2ccccc2OC3c2ccncc2)c1` (stereo not drawn), the growth is 97% in assay [1]; 99.2% in assay [2]; 86.9% in assay [3]; 89.1% in assay [4]; 105% in assay [5]; 89.5% in [6]. Besides, the growth in [7] was 96.1%; in assay [8] it was 96.7%; in assay [9] it was 96.5%.

These data come from PubChem BioAssay (NCI).
